Laboratory results reported in PubChem BioAssay AID1159580 (chemical genetic matrix, 2015).
Hit rate of the full screen: of about 5,500 compounds, about 2,000 (36%) were called active. Roughly 18% stayed inconclusive and do not appear here. Rule as the data show it: active = normalized growth mostly below about 0.91 (no sharp cut-off); inconclusive = no clear call, values can overlap the other calls; inactive = mostly above about 0.92. The list shows a part of the results.

Assay: chemical genetic growth profiling, strain panel (AID 1159580);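 also: tested at 20 µM; growth read once vehicle control cultures reached saturation at 30 °C; 1 = growth at the plate median or of vehicle wells; lower values mean less growth of the strain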
Details: growth OD

Measured: normalized growth

CC1(C)O[C@@H]2CC3C4CCC5=CC(=O)C=C[C@]5(C)[C@@]4(F)[C@@H](O)C[C@]3(C)[C@]2(C(=O)CO)O1 (some centres not stated)
inactive: S. cerevisiae deletion strains, locus YJR075W, strain HOC1, stronger effect = lower value 1.01 | S. cerevisiae deletion strains, locus YKL009W, strain mrt4, stronger effect = lower value 1.01 | S. cerevisiae deletion strains, locus YKL068W, stronger effect = lower value 0.999 | S. cerevisiae deletion strains, locus YKL085W, strain MDH1 (second series), stronger effect = lower value 0.996 | S. cerevisiae deletion strains, locus YKL085W, strain MDH1, stronger effect = lower value 0.996 | S. cerevisiae deletion strains, locus YKL160W, strain elf1, stronger effect = lower value 0.968 | S. cerevisiae deletion strains, locus YKL190W, strain CNB1, stronger effect = lower value 1.02 | S. cerevisiae deletion strains, locus YKR001C, strain vps1, stronger effect = lower value 1.01 | S. cerevisiae deletion strains, locus YKR026C, strain gcn3, stronger effect = lower value 1.01 | S. cerevisiae deletion strains, locus YKR091W, strain srl3, stronger effect = lower value 0.992 | S. cerevisiae deletion strains, locus YLL001W, strain dnm1, stronger effect = lower value 1.01 | S. cerevisiae deletion strains, locus YLL026W, stronger effect = lower value 0.982 | S. cerevisiae deletion strains, locus YLL041C, strain sdh2, stronger effect = lower value 0.999 | S. cerevisiae deletion strains, locus YLR027C, strain aat2, stronger effect = lower value 1 | S. cerevisiae deletion strains, locus YLR039C, strain RIC1, stronger effect = lower value 1.01 | S. cerevisiae deletion strains, locus YLR058C, strain SHM2, stronger effect = lower value 1.02 | S. cerevisiae deletion strains, locus YLR102C, strain apc9, stronger effect = lower value 0.998 | S. cerevisiae deletion strains, locus YLR113W, strain HOG1, stronger effect = lower value 0.984 | S. cerevisiae deletion strains, locus YLR221C, strain rsa3, stronger effect = lower value 0.974 | S. cerevisiae deletion strains, locus YLR258W, strain gsy2, stronger effect = lower value 0.979 | S. cerevisiae deletion strains, locus YLR262C, strain YPT6 (second series), stronger effect = lower value 1.01 | S. cerevisiae deletion strains, locus YLR262C, strain YPT6, stronger effect = lower value 1.03 | S. cerevisiae deletion strains, locus YLR268W, strain sec22, stronger effect = lower value 1 | S. cerevisiae deletion strains, locus YLR320W, strain mms22, stronger effect = lower value 0.96 | S. cerevisiae deletion strains, locus YLR330W, strain CHS5, stronger effect = lower value 1.01 | S. cerevisiae deletion strains, locus YLR342W, strain FKS1 (second series), stronger effect = lower value 1.01 | S. cerevisiae deletion strains, locus YLR342W, strain FKS1, stronger effect = lower value 0.986 | S. cerevisiae deletion strains, locus YLR357W, strain rsc2, stronger effect = lower value 0.948 | S. cerevisiae deletion strains, locus YLR370C, strain arc18, stronger effect = lower value 0.996 | S. cerevisiae deletion strains, locus YLR371W, strain rom2, stronger effect = lower value 0.995 | S. cerevisiae deletion strains, locus YLR384C, strain iki3, stronger effect = lower value 0.995 | S. cerevisiae deletion strains, locus YLR418C, strain cdc73, stronger effect = lower value 0.967 | S. cerevisiae deletion strains, locus YML016C, strain PPZ1, stronger effect = lower value 1.01 | S. cerevisiae deletion strains, locus YML032C, strain rad52, stronger effect = lower value 0.997 | S. cerevisiae deletion strains, locus YML120C, strain ndi1, stronger effect = lower value 0.995 | S. cerevisiae deletion strains, locus YML124C, strain tub3, stronger effect = lower value 1.01 | S. cerevisiae deletion strains, locus YMR058W, strain fet3, stronger effect = lower value 1 | S. cerevisiae deletion strains, locus YMR078C, strain ctf18, stronger effect = lower value 0.995 | S. cerevisiae deletion strains, locus YMR125W, strain sto1, stronger effect = lower value 0.992 | S. cerevisiae deletion strains, locus YMR129W, stronger effect = lower value 1.01 | S. cerevisiae deletion strains, locus YMR205C, strain PFK2, stronger effect = lower value 0.961 | S. cerevisiae deletion strains, locus YMR223W, strain ubp8, stronger effect = lower value 1.01 | S. cerevisiae deletion strains, locus YMR231W, strain pep5, stronger effect = lower value 0.998 | S. cerevisiae deletion strains, locus YMR263W, strain SAP30, stronger effect = lower value 1 | S. cerevisiae deletion strains, locus YMR307W, strain GAS1, stronger effect = lower value 0.998 | S. cerevisiae deletion strains, locus YNL067W, strain RPL9B, stronger effect = lower value 1.02 | S. cerevisiae deletion strains, locus YNL071W, strain lat1, stronger effect = lower value 1 | S. cerevisiae deletion strains, locus YNL128W, strain TEP1, stronger effect = lower value 1.02 | S. cerevisiae deletion strains, locus YNL153C, strain GIM3, stronger effect = lower value 1.01 | S. cerevisiae deletion strains, locus YNL183C, strain NPR1, stronger effect = lower value 0.955 | S. cerevisiae deletion strains, locus YNL209W, strain ssb2, stronger effect = lower value 1 | S. cerevisiae deletion strains, locus YNL233W, strain BNI4, stronger effect = lower value 1.01 | S. cerevisiae deletion strains, locus YNL248C, strain rpa49, stronger effect = lower value 0.991 | S. cerevisiae deletion strains, locus YNL250W, strain rad50, stronger effect = lower value 0.993 | S. cerevisiae deletion strains, locus YNL271C, strain bni1, stronger effect = lower value 1.01 | S. cerevisiae deletion strains, locus YNL298W, strain CLA4, stronger effect = lower value 1.01 | S. cerevisiae deletion strains, locus YNL307C, strain MCK1, stronger effect = lower value 1 | S. cerevisiae deletion strains, locus YNL322C, strain KRE1 (second series), stronger effect = lower value 0.961 | S. cerevisiae deletion strains, locus YNL322C, strain KRE1, stronger effect = lower value 1.01 | S. cerevisiae deletion strains, locus YNR049C, strain mso1, stronger effect = lower value 1.01 | S. cerevisiae deletion strains, locus YNR052C, strain pop2, stronger effect = lower value 1 | S. cerevisiae deletion strains, locus YOL006C, strain TOP1, stronger effect = lower value 1.02 | S. cerevisiae deletion strains, locus YOL012C, strain htz1 0.691 | S. cerevisiae deletion strains, locus YOL147C, strain pex11, stronger effect = lower value 1.01 | S. cerevisiae deletion strains, locus YOR001W, strain rrp6, stronger effect = lower value 1 | S. cerevisiae deletion strains, locus YOR061W, strain CKA2, stronger effect = lower value 1.01 | S. cerevisiae deletion strains, locus YOR069W, strain VPS5, stronger effect = lower value 1.02 | S. cerevisiae deletion strains, locus YOR070C, strain gyp1, stronger effect = lower value 0.994 | S. cerevisiae deletion strains, locus YOR080W, strain dia2, stronger effect = lower value 0.998 | S. cerevisiae deletion strains, locus YOR083W, strain WHI5, stronger effect = lower value 0.956 | S. cerevisiae deletion strains, locus YOR106W, strain vam3, stronger effect = lower value 0.966 | S. cerevisiae deletion strains, locus YOR136W, strain idh2, stronger effect = lower value 0.998 | S. cerevisiae deletion strains, locus YOR144C, strain elg1, stronger effect = lower value 1.01 | S. cerevisiae deletion strains, locus YOR184W, strain ser1, stronger effect = lower value 0.99 | S. cerevisiae deletion strains, locus YOR231W, strain MKK1, stronger effect = lower value 0.981 | S. cerevisiae deletion strains, locus YOR265W, strain rbl2, stronger effect = lower value 0.985 | S. cerevisiae deletion strains, locus YOR270C, strain vph1, stronger effect = lower value 1.04 | S. cerevisiae deletion strains, locus YOR290C, strain snf2, stronger effect = lower value 0.979 | S. cerevisiae deletion strains, locus YOR316C, strain cot1, stronger effect = lower value 0.994 | S. cerevisiae deletion strains, locus YPL051W, strain arl3, stronger effect = lower value 0.976 | S. cerevisiae deletion strains, locus YPL055C, strain LGE1, stronger effect = lower value 1.05 | S. cerevisiae deletion strains, locus YPL078C, strain atp4, stronger effect = lower value 0.992 | S. cerevisiae deletion strains, locus YPL106C, strain sse1, stronger effect = lower value 0.923 | S. cerevisiae deletion strains, locus YPL240C, strain hsp82, stronger effect = lower value 1 | S. cerevisiae deletion strains, locus YPL241C, strain CIN2, stronger effect = lower value 1.01 | S. cerevisiae deletion strains, locus YPL256C, strain CLN2, stronger effect = lower value 0.97 | S. cerevisiae deletion strains, locus YPR119W, strain clb2, stronger effect = lower value 0.994 | S. cerevisiae deletion strains, locus YPR141C, strain kar3, stronger effect = lower value 0.998 | S. cerevisiae deletion strains, locus YPR163C, strain tif3, stronger effect = lower value 1.01 | S. cerevisiae deletion strains, locus YPR167C, strain met16, stronger effect = lower value 0.997 | S. cerevisiae deletion strains, strain wtn01, stronger effect = lower value 0.989 | S. cerevisiae strains, strain wild type, stronger effect = lower value 1.01
